{
  "source": "the supplement of paper PMC11417369",
  "note": "Over roughly 25,000 sequences, “ln(normalized median fluorescence intensity)” has its median near 6.7; the highest 2% begin near 10. The sample as a whole holds a higher share of the highest values than the screen did.",
  "data": [
    {"tested_on": "PfHDP1 homeodomain (GST-tagged)", "test": "gcPBM binding intensity (ln(normalized median fluorescence intensity)); higher = stronger DNA binding", "method_in_brief": "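The binding buffer was 1× PBS containing 1% milk, 0.2 mg/ml BSA, 0.5% salmon testes DNA and 0.03% Triton X-100. In it, GST-tagged P. falciparum DNA-binding domains expressed in E. coli were applied for 1 h to an Agilent 4 × 180k array of primer-extended double-stranded 36-bp intergenic genomic probes plus negative controls. Binding intensity, read with Alexa488 anti-GST antibody and a 488 nm scan, is the highest Masliner-normalised natural-log median intensity across replicate spots of either probe orientation.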", "values": [
      {"sequence": "ATCATTTTTAAAGGAACACACAAAAAAAATTAAAAT [CACACA_site4878]", "gcPBM binding intensity (ln)": 6.76},
      {"sequence": "TATGTGCACCCATGTACATGCGGACATATGTTATAT [TGCATGCA_site383]", "gcPBM binding intensity (ln)": 10.6},
      {"sequence": "TATATATATATATATACACACATATACATATTGTTT [CACACA_site3499]", "gcPBM binding intensity (ln)": 9.37},
      {"sequence": "AATATATAGAAACACACACACAAAAAAAAAAAAAAA [CACACA_site1326]", "gcPBM binding intensity (ln)": 6.47},
      {"sequence": "TTTTTTATTGTGATACGTATATTATTTTATGATTAA [GTGCAC_negctrl_site202]", "gcPBM binding intensity (ln)": 6.82},
      {"sequence": "TACCCTTGCATGTAGGTGCAATTTTTTTTTTTTTTT", "gcPBM binding intensity (ln)": 9.32},
      {"sequence": "ATATATATATATATATGTACATACATACATAGAACT [XGTACX_site2214]", "gcPBM binding intensity (ln)": 9.21},
      {"sequence": "TACATATAATATATTGCACACGTCAGAATAATATAG [CACACA_site1744]", "gcPBM binding intensity (ln)": 10.3},
      {"sequence": "GTGTACAGTTTTTGCACACATATAAATAAAAAAAAG [CACACA_site3599]", "gcPBM binding intensity (ln)": 10.2},
      {"sequence": "ATTCTATATATGTGCACACAAAAGATATATATATAT [CACACA_site2124]", "gcPBM binding intensity (ln)": 11.4},
      {"sequence": "ATAATATCTTTATGTGTGCACATATATATATATATA", "gcPBM binding intensity (ln)": 10.5},
      {"sequence": "TTATAATTTAATAAATGTACATAAATAATATACATA [XGTACX_site7271]", "gcPBM binding intensity (ln)": 6.14},
      {"sequence": "AAAGTAAATTTAAGCACACACAACGAATTTTTATAC [CACACA_site1959]", "gcPBM binding intensity (ln)": 6.84},
      {"sequence": "TTAAAATTCAAAAAAAAAAATCAGAATATCAGAAAA [CACACA_negctrl_site1361]", "gcPBM binding intensity (ln)": 5.92},
      {"sequence": "AGTATAAGCATTATTGTGCACATAATTATAATTTTT", "gcPBM binding intensity (ln)": 11},
      {"sequence": "GAATAAAAAATATATGTGCACATATAAACTTAAAAT [GTGCAC_site9554]", "gcPBM binding intensity (ln)": 10.7},
      {"sequence": "ATATATGTAACATATTGTACATATATGTATGTATGT [XGTACX_site3281]", "gcPBM binding intensity (ln)": 6.97},
      {"sequence": "TTTATTTATTATTAAAGTACTAAAATATATTATTAT [XGTACX_site4887]", "gcPBM binding intensity (ln)": 6.24},
      {"sequence": "TAAATTTTAATAAATACACACAAATTTTAATTCTAT [CACACA_site6039]", "gcPBM binding intensity (ln)": 6.27},
      {"sequence": "TTTTTTTCTCTCTCTACACACAAGGTTTAATTTAAA [CACACA_site1690]", "gcPBM binding intensity (ln)": 6.81},
      {"sequence": "ATTTTTTTTTTTATGTGTACATATATTTTTTTAATT [XGTACX_site7921]", "gcPBM binding intensity (ln)": 7.04},
      {"sequence": "ATATTTGTATAAATTGCACACTTTATTTTTTTTAAG [CACACA_site1558]", "gcPBM binding intensity (ln)": 9.86},
      {"sequence": "ATTTTTCTAAAATACTGTACAAAGGTGCATAAAAAG [XGTACX_site4425]", "gcPBM binding intensity (ln)": 11.1},
      {"sequence": "ATATTTTACATATTTGCACACATATATTTAAATACA [CACACA_site4628]", "gcPBM binding intensity (ln)": 10.3},
      {"sequence": "CGCACTAAAAAACACACACACACACCCATATATATA [CACACA_site4152]", "gcPBM binding intensity (ln)": 7.19},
      {"sequence": "TTTTGTTTAGTGTATTGTACAATATATCTTTATTTT [XGTACX_site5163]", "gcPBM binding intensity (ln)": 6.52},
      {"sequence": "CCCACAGACGGACACACACACACACCGACACATATA [CACACA_site4356]", "gcPBM binding intensity (ln)": 7.01},
      {"sequence": "AAACAATAAAAGATTACACACATATATAGCATATAT [CACACA_site1698]", "gcPBM binding intensity (ln)": 6.82},
      {"sequence": "ATAAATAATTATATATGTACACATTATGAATGGATA [XGTACX_site8336]", "gcPBM binding intensity (ln)": 6.74},
      {"sequence": "GTAAAATTTCGGATTTGTACACATGGCTATGAAAAA [XGTACX_site939]", "gcPBM binding intensity (ln)": 6.57},
      {"sequence": "TTTATTTTTGAAGTTGCACACACAAAAATAAAAAGT [CACACA_site8030]", "gcPBM binding intensity (ln)": 8.92},
      {"sequence": "AAATAAAAGGTTGAGAGTACATTTTTGTGTATGTAT [XGTACX_site5547]", "gcPBM binding intensity (ln)": 6.49},
      {"sequence": "AATGATACTTAGGGGCATGTCTCTGGGGGCATAACC [CACACA_negctrl_site591]", "gcPBM binding intensity (ln)": 6.63},
      {"sequence": "TATACGAAATTGTGCACACATATATTTATGTATGTA [CACACA_site1509]", "gcPBM binding intensity (ln)": 11},
      {"sequence": "TATTAATATATAGTAGTGCAATAAAGATATACTGAA", "gcPBM binding intensity (ln)": 9.67},
      {"sequence": "TGTATATAATCGAGTGCACACACAAAAAAAAAGTGA [CACACA_site8417]", "gcPBM binding intensity (ln)": 10.1},
      {"sequence": "ATTAAAAATTATATTTTATAAAAATTAAAAGAAATA [CACACA_negctrl_site65]", "gcPBM binding intensity (ln)": 6.47},
      {"sequence": "TAAATGTCCTTATTTGCACACACACCCATAAGAAAT [CACACA_site3185]", "gcPBM binding intensity (ln)": 10.4},
      {"sequence": "ATACATTTATTGTATTGTACATAATATTATATATTC [XGTACX_site7115]", "gcPBM binding intensity (ln)": 6.55},
      {"sequence": "TAGCTTATAAGATATGCACACACAACACTTACAAAA [CACACA_site8174]", "gcPBM binding intensity (ln)": 9.5},
      {"sequence": "TATAACCGAATGTGTACACAAAATAATGTTATATAT [CACACA_site5627]", "gcPBM binding intensity (ln)": 7.77},
      {"sequence": "ATTATATACATATATGCACACAAAAAAATATATATT [CACACA_site8508]", "gcPBM binding intensity (ln)": 9.93},
      {"sequence": "ATATTTTATTTAATTACACACAATATTGCAATTTGT [CACACA_site669]", "gcPBM binding intensity (ln)": 8.74},
      {"sequence": "ACATTAAGACACATTGCACACGTGCACCCATAGAAA [CACACA_site8029]", "gcPBM binding intensity (ln)": 10.5},
      {"sequence": "AATATCATCAAACGCACACATACATAAATATATTAT [CACACA_site2174]", "gcPBM binding intensity (ln)": 7.74},
      {"sequence": "AATTATGCACAAATCACACATATAAAATAAAAAGTG [CACACA_site4474]", "gcPBM binding intensity (ln)": 11.1},
      {"sequence": "TTTTTATGTGTATATTATTACATTTACATCTTTAAC [CACACA_negctrl_site1676]", "gcPBM binding intensity (ln)": 6.64},
      {"sequence": "AAATTTATATATAGTTGTACAAAAATATGTTTCGTA [XGTACX_site4801]", "gcPBM binding intensity (ln)": 6.62},
      {"sequence": "AGGAAATTTGTTATTGCACACAAATTTTTCTTTTTT [CACACA_site8732]", "gcPBM binding intensity (ln)": 9.48},
      {"sequence": "ATAACATGAACATATGTTACACAAACATACATACAT [XGTACX_negctrl_site365]", "gcPBM binding intensity (ln)": 6.77},
      {"sequence": "ATATATATAAATATATGTACATAAATATATTTGTAA [XGTACX_site6715]", "gcPBM binding intensity (ln)": 6.71},
      {"sequence": "TATGATATCTATAATACACACATATACATAAGATCT [CACACA_site6652]", "gcPBM binding intensity (ln)": 6.6},
      {"sequence": "TTTTTCTTCTGCATTATGCACACTATAATTCGTTAA [CACACA_site2837]", "gcPBM binding intensity (ln)": 10.2},
      {"sequence": "TTTTGAATATTTGGTCGTACGTAAAAATAGATAATT [XGTACX_site5755]", "gcPBM binding intensity (ln)": 6.75},
      {"sequence": "TATATGTAGATTAAACGTACTTACAACGGAATTATC [XGTACX_site3036]", "gcPBM binding intensity (ln)": 6.67},
      {"sequence": "TATATAGGTATCATTACACACATGTATACTTATTTG [CACACA_site7864]", "gcPBM binding intensity (ln)": 6.47},
      {"sequence": "TTTTATTTTTAAAATTGTACATTATTATTGTTATTT [XGTACX_site1439]", "gcPBM binding intensity (ln)": 6.3}
    ]}
  ]
}
